PubChem BioAssay AID1159580 (chemical genetic matrix, 2015)
The whole screen tested about 5,500 compounds, of which about 2,000 (36%) were called active. About 18% were inconclusive and are not listed. Rule as the data show it: active = normalized growth mostly below about 0.91 (no sharp cut-off); inconclusive = no clear call, values can overlap the other calls; inactive = mostly above about 0.92. The list shows a part of the results.

Assay: chemical genetic growth profiling, strain panel (AID 1159580);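 also: tested at 20 µM; growth read once vehicle control cultures reached saturation at 30 °C; 1 = growth at the plate median or of vehicle wells; lower values mean less growth of the strain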
Settings: growth OD
[1] = S. cerevisiae deletion strains, locus YHR030C, strain SLT2, hits give low values
[2] = S. cerevisiae deletion strains, locus YHR079C, strain IRE1, hits give low values
[3] = S. cerevisiae deletion strains, locus YJL095W, strain BCK1, hits give low values
[4] = S. cerevisiae deletion strains, locus YJR066W, strain TOR1, hits give low values
[5] = S. cerevisiae deletion strains, locus YLR113W, strain HOG1, hits give low values
[6] = S. cerevisiae deletion strains, locus YNL183C, strain NPR1, hits give low values
[7] = S. cerevisiae deletion strains, locus YOR231W, strain MKK1, hits give low values
[8] = S. cerevisiae deletion strains, locus YPL256C, strain CLN2, hits give low values
[9] = S. cerevisiae deletion strains, locus YDR150W, strain NUM1, hits give low values
[10] = S. cerevisiae deletion strains, locus YGR229C, strain SMI1, hits give low values
[11] = S. cerevisiae deletion strains, locus YPL055C, strain LGE1, hits give low values
[12] = S. cerevisiae deletion strains, locus YPL241C, strain CIN2, hits give low values
[13] = S. cerevisiae deletion strains, locus YDL101C, strain DUN1, hits give low values

Measured: normalized growth

COC(=O)C(c1ccccc1)C1CCCCN1 (stereo unspecified)
inactive: [1] 0.978 | [2] 0.975 | [3] 0.974 | [4] 0.934 | [5] 0.95 | [6] 0.891 | [7] 0.971 | [8] 0.972

O=C(NCCNCC(O)COc1ccc(O)cc1)N1CCOCC1 (stereo unspecified)
inactive: S. cerevisiae deletion strains, locus YAL040C, strain CLN3, hits give low values 0.976 | S. cerevisiae deletion strains, locus YCL061C, strain MRC1 (second series), hits give low values 1 | [9] 0.993 | S. cerevisiae deletion strains, locus YDR363W, strain ESC2, hits give low values 1.01 | S. cerevisiae deletion strains, locus YER002W, strain NOP16, hits give low values 1.02 | [10] 1.02 | S. cerevisiae deletion strains, locus YMR307W, strain GAS1, hits give low values 0.997 | S. cerevisiae deletion strains, locus YNL128W, strain TEP1, hits give low values 0.998 | S. cerevisiae deletion strains, locus YNL175C, strain NOP13, hits give low values 0.998 | S. cerevisiae deletion strains, locus YNL197C, strain WHI3, hits give low values 0.993 | S. cerevisiae deletion strains, locus YNL224C, strain SQS1, hits give low values 0.997 | S. cerevisiae deletion strains, locus YOR083W, strain WHI5 (second series), hits give low values 1.01 | [11] 1.02 | [12] 1

Cc1ccc(OS(=O)(=O)c2c(Cl)sc(Cl)c2Br)c([N+](=O)[O-])n1
active: [5] 0.818
inactive: S. cerevisiae deletion strains, locus YAR019C, strain CDC15, hits give low values 0.964 | S. cerevisiae deletion strains, locus YBL105C, strain PKC1, hits give low values 0.964 | S. cerevisiae deletion strains, locus YBR135W, strain CKS1, hits give low values 0.968 | S. cerevisiae deletion strains, locus YBR136W, strain MEC1, hits give low values 0.967 | S. cerevisiae deletion strains, locus YBR160W, strain CDC28, hits give low values 0.963 | S. cerevisiae deletion strains, locus YDL017W, strain CDC7, hits give low values 0.957 | S. cerevisiae deletion strains, locus YDL028C, strain MPS1, hits give low values 0.972 | [13] 0.956 | S. cerevisiae deletion strains, locus YDL108W, strain KIN28, hits give low values 0.965 | S. cerevisiae deletion strains, locus YDL132W, strain cdc53, hits give low values 0.961 | S. cerevisiae deletion strains, locus YDL214C, strain PRR2, hits give low values 0.962 | S. cerevisiae deletion strains, locus YDR052C, strain DBF4, hits give low values 0.968 | S. cerevisiae deletion strains, locus YDR054C, strain cdc34, hits give low values 0.956 | S. cerevisiae deletion strains, locus YDR226W, strain ADK1, hits give low values 0.953 | S. cerevisiae deletion strains, locus YDR477W, strain SNF1, hits give low values 0.97 | S. cerevisiae deletion strains, locus YER123W, strain YCK3, hits give low values 0.952 | S. cerevisiae deletion strains, locus YER133W, strain GLC7, hits give low values 0.975 | S. cerevisiae deletion strains, locus YFL009W, strain cdc4, hits give low values 0.961 | S. cerevisiae deletion strains, locus YFL029C, strain CAK1, hits give low values 0.96 | S. cerevisiae deletion strains, locus YFR003C, strain YPI1, hits give low values 0.961 | S. cerevisiae deletion strains, locus YFR019W, strain FAB1, hits give low values 0.98 | S. cerevisiae deletion strains, locus YFR028C, strain CDC14, hits give low values 0.965 | S. cerevisiae deletion strains, locus YGR040W, strain KSS1, hits give low values 0.972 | S. cerevisiae deletion strains, locus YGR052W, strain FMP48, hits give low values 1 | S. cerevisiae deletion strains, locus YGR092W, strain DBF2, hits give low values 0.951 | [1] 0.961 | [2] 0.929 | S. cerevisiae deletion strains, locus YHR082C, strain KSP1, hits give low values 1.07 | S. cerevisiae deletion strains, locus YHR205W, strain SCH9, hits give low values 0.953 | S. cerevisiae deletion strains, locus YIL147C, strain SLN1, hits give low values 0.966 | [3] 0.968 | S. cerevisiae deletion strains, locus YJL128C, strain PBS2, hits give low values 0.909 | S. cerevisiae deletion strains, locus YJL157C, strain FAR1, hits give low values 0.96 | S. cerevisiae deletion strains, locus YJR016C, strain ILV3, hits give low values 0.965 | S. cerevisiae deletion strains, locus YJR066W, strain TOR1 (second series), hits give low values 0.956 | [4] 1.02 | S. cerevisiae deletion strains, locus YKL048C, strain ELM1, hits give low values 0.965 | S. cerevisiae deletion strains, locus YKL067W, strain YNK1, hits give low values 0.959 | S. cerevisiae deletion strains, locus YKL101W, strain HSL1, hits give low values 0.979 | S. cerevisiae deletion strains, locus YKL193C, strain SDS22, hits give low values 0.963 | S. cerevisiae deletion strains, locus YKL203C, strain TOR2, hits give low values 0.991 | S. cerevisiae deletion strains, locus YLR133W, strain CKI1, hits give low values 0.968 | S. cerevisiae deletion strains, locus YLR403W, strain SFP1, hits give low values 0.967 | S. cerevisiae deletion strains, locus YML070W, strain DAK1, hits give low values 0.959 | S. cerevisiae deletion strains, locus YMR001C, strain CDC5, hits give low values 0.957 | S. cerevisiae deletion strains, locus YMR205C, strain PFK2 (second series), hits give low values 0.971 | S. cerevisiae deletion strains, locus YMR277W, strain FCP1, hits give low values 0.961 | S. cerevisiae deletion strains, locus YNL006W, strain LST8, hits give low values 0.962 | S. cerevisiae deletion strains, locus YNL020C, strain ARK1, hits give low values 0.971 | S. cerevisiae deletion strains, locus YNL161W, strain CBK1, hits give low values 0.968 | [6] 1.01 | S. cerevisiae deletion strains, locus YNL207W, strain RIO2, hits give low values 0.955 | S. cerevisiae deletion strains, locus YNL222W, strain SSU72, hits give low values 0.971 | S. cerevisiae deletion strains, locus YNL307C, strain MCK1 (second series), hits give low values 0.965 | S. cerevisiae deletion strains, locus YOL078W, strain AVO1, hits give low values 0.967 | S. cerevisiae deletion strains, locus YOL136C, strain PFK27, hits give low values 0.957 | S. cerevisiae deletion strains, locus YOR061W, strain CKA2, hits give low values 0.962 | S. cerevisiae deletion strains, locus YOR119C, strain RIO1, hits give low values 1.04 | [7] 0.942 | S. cerevisiae deletion strains, locus YOR329C, strain SCD5, hits give low values 0.959 | S. cerevisiae deletion strains, locus YPL031C, strain PHO85, hits give low values 0.959 | S. cerevisiae deletion strains, locus YPL153C, strain RAD53, hits give low values 0.963 | S. cerevisiae deletion strains, locus YPL204W, strain HRR25, hits give low values 0.978 | S. cerevisiae deletion strains, locus YPL209C, strain IPL1, hits give low values 0.963 | [8] 0.92 | S. cerevisiae deletion strains, locus YPR025C, strain CCL1, hits give low values 0.964 | S. cerevisiae deletion strains, locus YPR106W, strain ISR1, hits give low values 0.961 | S. cerevisiae deletion strains, locus YPR111W, strain DBF20, hits give low values 0.948 | S. cerevisiae deletion strains, strain NNK1, hits give low values 0.956 | S. cerevisiae deletion strains, strain TSCII, hits give low values 0.957

Cc1ccc(OS(=O)(=O)c2ccc(Cl)cc2)c([N+](=O)[O-])n1
inactive: S. cerevisiae deletion strains, locus YAL013W, strain DEP1, hits give low values 0.965 | S. cerevisiae deletion strains, locus YBR229C, strain ROT2, hits give low values 0.987 | [13] 0.932 | S. cerevisiae deletion strains, locus YDL134C, strain PPH21, hits give low values 0.968 | [9] 0.833 | S. cerevisiae deletion strains, locus YEL061C, strain CIN8, hits give low values 0.964 | S. cerevisiae deletion strains, locus YGR078C, strain PAC10, hits give low values 0.931 | [10] 0.978 | [1] 0.775 | S. cerevisiae deletion strains, locus YHR087W, strain rtc3, hits give low values 0.975 | S. cerevisiae deletion strains, locus YJR043C, strain POL32, hits give low values 0.945 | S. cerevisiae deletion strains, locus YJR075W, strain HOC1, hits give low values 0.917 | S. cerevisiae deletion strains, locus YKL190W, strain CNB1, hits give low values 0.968 | S. cerevisiae deletion strains, locus YLR039C, strain RIC1, hits give low values 0.895 | S. cerevisiae deletion strains, locus YLR058C, strain SHM2 (second series), hits give low values 0.988 | S. cerevisiae deletion strains, locus YLR085C, strain ARP6, hits give low values 0.875 | S. cerevisiae deletion strains, locus YLR262C, strain YPT6, hits give low values 0.908 | S. cerevisiae deletion strains, locus YML094W, strain GIM5, hits give low values 0.953 | S. cerevisiae deletion strains, locus YMR219W, strain ESC1, hits give low values 0.973 | S. cerevisiae deletion strains, locus YMR263W, strain SAP30, hits give low values 0.95 | S. cerevisiae deletion strains, locus YNL153C, strain GIM3, hits give low values 0.936 | S. cerevisiae deletion strains, locus YNL298W, strain CLA4 (second series), hits give low values 0.915 | S. cerevisiae deletion strains, locus YNL322C, strain KRE1, hits give low values 0.976 | S. cerevisiae deletion strains, locus YNR030W, strain Alg12, hits give low values 0.943 | [11] 0.962 | [12] 0.943 | S. cerevisiae deletion strains, locus YPR135W, strain CTF4, hits give low values 0.877 | S. cerevisiae strains, strain wild type, hits give low values 0.949
